# Screening data from PubChem.
# Mtb FBA inh: inhibits M. tuberculosis FBA enzyme; purified M. tuberculosis FBA, fluorescence read-out; inhibition, % at 1 µM; 360,000 tested, 2.3% active; AID 588726; in the data active = inhibition above about 27%;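 also: 0% = vehicle and 100% = reference inhibitor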
# GDH-TPI inh: inhibits GDH-TPI coupling enzymes, artifact for Mtb FBA screen; 360,000 tested, 1.2% active; AID 588335; GDH-TPI coupled enzyme counterscreen, NADH absorbance; inhibition, % at 4.8 µM; in the data active = inhibition above about 30%;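 also: 0% = DMSO wells and 100% = wells lacking the enzyme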
# Rv3671c inh: Rv3671c (M. tuberculosis) protease inhibition; P9WHR9; inhibition, % at 5.96 µM; 320,000 tested, 0.048% active; AID 2606; in the data active = inhibition above about 38%;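 also: extracellular domain of Rv3671c used as enzyme; 0% = enzyme with DMSO and 100% = no enzyme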
# RecA splice inh: Mtb RecA intein splicing inhibition; P9WHJ3; cell-free RecA intein splicing, fluorescence; inhibition, % (test concentration not listed); 290,000 tested, 0.75% active; AID 2221; in the data active = inhibition above about 30%;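 also: 0% = vehicle wells and 100% = reference inhibitor control wells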
# BH1578 lux ind: quorum light induction in luxS cqsA deficient V. cholerae | activation, % at 18.7 µM | AID 588436 | V. cholerae BH1578 lux reporter, luminescence, 6 h | 350,000 tested, 0.16% active; in the data active = activation mostly above about 9.7%, no sharp cut-off
# Mtb UGM inh: blocks M. tuberculosis UGM enzyme. P9WIQ1. purified UGM, fluorescence polarization probe displacement. inhibition, % at 10 µM. 320,000 tested, 0.06% active. AID 504406; in the data active = inhibition above about 10%, passing the limit was not always enough
# Target sequence (P9WIQ1 whole entry, looked up): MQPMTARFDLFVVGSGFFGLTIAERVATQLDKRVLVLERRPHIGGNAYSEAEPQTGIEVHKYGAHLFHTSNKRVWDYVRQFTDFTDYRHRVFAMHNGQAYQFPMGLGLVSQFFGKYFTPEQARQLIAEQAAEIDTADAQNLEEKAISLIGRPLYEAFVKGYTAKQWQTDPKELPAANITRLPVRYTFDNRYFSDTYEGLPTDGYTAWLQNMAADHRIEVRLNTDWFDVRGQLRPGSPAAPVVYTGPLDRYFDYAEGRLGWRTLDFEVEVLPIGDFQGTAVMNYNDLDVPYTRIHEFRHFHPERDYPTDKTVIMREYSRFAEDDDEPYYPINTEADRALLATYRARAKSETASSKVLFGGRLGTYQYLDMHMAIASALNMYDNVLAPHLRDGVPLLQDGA
# * marks the source's active call; other numbers are inactive results; i = inactive; · = not tested or not shown; + = active, no number. Sampled rows, rich in hits. Any-hit rate of the full collection: about 4.1%.
SMILES,Mtb FBA inh,GDH-TPI inh,Rv3671c inh,RecA splice inh,BH1578 lux ind,Mtb UGM inh
COc1cc(/C=N/N=C(/N)c2nonc2N)cc(Br)c1OCc1ccccc1C,1,34*,-12,1,i,1
COc1ccc(/C=N\NC(=O)c2cc3c(ccc4ccccc43)o2)cc1O,9,39*,·,-5,i,-3
O=[N+]([O-])c1ccc2[nH]c(O)c(N=NC3CS(=O)(=O)CC3O)c2c1 (configuration not stated),2,45*,3,0,i,-2
C=C(C)Cn1c2ccc(NC(=O)NCC)cc2c(=O)n1C,+,7,·,·,i,·
N#Cc1nc(-c2ccco2)oc1NCCN1CCOCC1,26,7,2,1,-2,-2
COc1ccc2c(c1)c1ncn(CC3CCCO3)c(=O)c1n2C (configuration not stated),+,15,-2,-3,1,-3
Cc1onc(-c2ccccc2)c1C(=O)OCC(=O)N1CCC(C)CC1,0,-1,-8,·,i,-2
CN(C)/C=C/C(=O)c1ccc(Cl)cc1,2,48*,-13,10,0,-2
COc1ccc(OC)c(C2C(C(=O)c3cc4ccccc4o3)=C(O)C(=O)N2c2cc(C)on2)c1 (configuration not stated),0,17,5,-1,i,0
Cn1c(Oc2ccncc2)nc2cc(-c3ccsc3)sc2c1=O,1,19,·,·,0,·
CCOC(=O)Nc1cccc2ccccc12,7,-6,12,2,0,1
Cc1cc[n+](-c2[nH]c(=O)sc2/C=N/N=C(\[O-])c2ccccc2)cc1C,-5,11,·,-4,-1,·
CNc1ccc(-c2cccc(CO)c2)cn1,171*,7,·,·,i,·
CC12CC(O)C3c4ccc(O)cc4CCC3C1CC/C2=N\O (configuration not stated),0,6,-2,-2,-1,0
CCOC(=O)C(=CNc1cc(C(F)(F)F)ccc1N1CCOCC1)C(=O)OCC,0,32*,1,0,0,0
O=c1[nH]c(COc2ccc(Cl)cc2Br)nc2ccccc12,-1,-2,-9,-1,-3,1
O=C(O)CC/C(=N\Nc1ccc(S(=O)(=O)N2CCOCC2)cc1[N+](=O)[O-])c1cccs1,-16,67*,4,3,0,1
CC(=O)Oc1ccc2oc(C)c(C(=O)N3CCOCC3)c2c1,1,2,-9,2,5,2
COc1ccc(S(=O)(=O)N(C)C[C@H]2Oc3c(NC(=O)Cc4ccccc4)cccc3C(=O)N([C@H](C)CO)C[C@@H]2C)cc1,2,7,6,·,-1,1
CC(C)c1ccc(N2C(=O)C(Cl)=C(N3CCOCC3)C2=O)cc1,3,7,12,-22,0,-1
Cc1c(C(=O)N/N=C/c2cccnc2)sc(N)c1C#N,2,31*,·,0,2,-2
CCc1cc(C(=O)c2ccc(Br)cc2)c(NC(=O)CN(CC)CC)s1,-6,-8,2,5,i,1
O=C(NCc1ccco1)c1ccc(-c2ccc3nccn3c2)cc1,8,3,·,·,2,·
CC(C)OC(=O)c1cc(C(=O)c2cc(F)ccc2O)coc1=N,5,36*,-10,-11,i,1
Cc1nc(Nc2ccc(C(=O)O)cc2)sc1-c1ccccc1,-2,37*,-11,-3,0,1
SMILES,Mtb FBA inh,GDH-TPI inh,Rv3671c inh,RecA splice inh,BH1578 lux ind,Mtb UGM inh
COc1ccccc1NC(=S)N/N=C/c1ccc(O)cc1,3,33*,-9,3,0,-2
O=C(NC1CCCCC1)N(CCO)Cc1cc2cc3c(cc2[nH]c1=O)OCCO3,23,13,-3,-2,0,-3
CCOC(=O)c1cnc2ccc(C(=O)OC)cc2c1NCCN1CCOCC1,5,21,2,4,i,2
CCOc1ccccc1N(CC(=O)Nc1ccc2c(c1)OCO2)S(C)(=O)=O,2,0,8,-2,0,0
Cc1ccc(-c2nnc(-c3ccc(NC(=O)c4ccco4)cc3)o2)cc1,2,27,-15,3,-12,-2
COc1cc(/C=N/NC(=O)c2ccc([N+](=O)[O-])cc2Cl)cc(Br)c1O,-5,42*,-10,1,i,1
COc1cc2c(cc1NC(=S)Nc1cccc(C(F)(F)F)c1)oc1ccccc12,64*,11,-2,1,i,2
COC(=O)c1ccccc1NC(=O)/C=C/c1cc(OC)c(OC)c(OC)c1,3,36*,0,-2,5,-1
CCOC(=O)CNc1ccc2c(c1)OCO2,3,2,6,-4,3,12*
NNC(=S)NC1CC2CC1C1C=CCC21 (configuration not stated),0,8,2,1,i,1
CCc1nc2c(s1)CCc1onc(-c3ccc(Cl)cc3)c1-2,6,9,-9,1,i,-1
CC(=O)Nc1ccc(NC(=O)COC(=O)c2c(-c3ccccc3)noc2C)cc1,1,6,4,·,i,1
Cc1c(C)c2ccc(OC(C)C(=O)NC3CC(C)(C)NC(C)(C)C3)cc2oc1=O (configuration not stated),123*,12,-5,-1,0,-2
Cc1sc(=NC(=O)c2ccco2)n(C)c1-c1ccc(Cl)cc1,5,52*,-1,4,-3,3
CCN(CC)c1ccc(/C=N/NC(=O)Cc2ccc(OC)c(OC)c2)cc1,26,46*,0,2,0,-1
C/C(=N\Nc1ccc(S(=O)(=O)N2CCCCC2)cn1)c1ccc(O)cc1,0,34*,8,·,i,-2
CCCC(NC(=O)COc1cc2c(c3oc(=O)cc(C)c13)CCC(C)(C)O2)C(=O)O (configuration not stated),128*,8,2,-2,-1,3
NC(=O)C1CCN(c2oc(-c3ccc(F)cc3)nc2S(=O)(=O)c2ccccc2)CC1,-1,10,1,·,i,-4
CCOc1cc(/C=C2\C(=O)N(c3cccc(C(=O)O)c3)N=C2C(F)(F)F)ccc1OCC(=O)Nc1ccccc1OC,·,·,-1,33*,·,1
O=C(CC1S/C(=N/N=C/c2c[nH]c3ccc(OCc4ccccc4)cc23)NC1=O)Nc1ccccc1 (configuration not stated),-3,28,-13,-2,0,-1
COc1ccc(/C=N/NC(=O)c2ccc3nc[nH]c3c2)c(OC)c1,0,35*,0,-1,-1,0
CC(=O)Nc1ccc(C=NNC(=O)c2ccc(NS(=O)(=O)c3cccs3)cc2)cc1,2,59*,-7,·,i,-1
CCC(C)(C)NC(=O)C(c1ccc(F)cc1)N(CCOC)C(=O)CCC(=O)Nc1nccs1 (configuration not stated),-2,-3,1,0,0,1
